In all, about 1,400 compounds went through this assay and about 50 (4%) were called active.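 Rule for the calls: active = fitted curve reaches 30% CPE protection at or below the top valid dose, with every test run called active; inconclusive = test runs disagree, some active and some not; inactive = every test run inactive, including effects in the wrong direction.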 Not all results are given here. Measured potencies and affinities stand elsewhere.
Assay: Dengue virus 2 cytopathic effect protection, dose response, BHK-21 cells, ATP luminescence, cherry-pick (AID 687031)
Conditions: BHK-21 DENV2 CPE protection, 5 d; series mostly up to 19.5 µM

outcome, inactive:
CO[C@@H]1CN(C)C(=O)c2ccc(NC(=O)Nc3cc(F)ccc3F)cc2OC[C@@H](C)N(C(=O)c2ccccn2)C[C@H]1C
CC1=C(C(=O)N(C)C)CC(CC(=O)NC2CCCCC2)C(=O)N1Cc1ccc(C(C)(C)C)cc1 (stereo not drawn)
CN(CC(=O)Nc1cccc(F)c1)C(=O)c1ccccc1CCc1ccccc1
C[C@H](CO)N1C[C@H](C)[C@@H](CN(C)C(=O)C2CC2)Oc2cc(C#Cc3ccccc3)ccc2S1(=O)=O
Cc1cc(OCc2cc(C(=O)N(C)C(C)c3ccccn3)no2)cc(C)c1Cl (stereo not drawn)
COc1cc(C)ccc1OCc1cc(C(=O)NCCN2CCCC(O)C2)no1 (stereo not drawn)
Cc1c(C(=O)N2CCCC2)oc2ccc(Br)cc12
C[C@@H]1CN([C@H](C)CO)C(=O)Cc2cc(NC(=O)CCCCCC(=O)Nc3ccccc3N)ccc2O[C@@H]1CN(C)Cc1ccc(C(F)(F)F)cc1
Cc1ccc(S(=O)(=O)NC(=O)C2(C)CCN2C(=O)Cc2cccs2)cc1 (stereo not drawn)
C[C@H](NC(=O)c1ncn(Cc2ccccc2)c1C(=O)N[C@@H](C)c1ccccc1)c1ccccc1
C[C@H](CO)N1C[C@H](C)[C@H](CN(C)C(=O)Nc2ccc(C(F)(F)F)cc2)OCCCC[C@H](C)Oc2ccc(NS(=O)(=O)c3ccc(F)cc3)cc2C1=O
O=S(=O)(c1ccc(F)cc1)N1CC[C@@H]2[C@H]1c1cc(-c3ccc(F)cc3)ccc1N[C@@H]2CO
CCC(=O)N1CC[C@@H]2[C@H](CO)Nc3ccc(-c4cccc(C#N)c4)cc3[C@@H]21
COc1cccc(C(O)c2nc(-c3cc(F)cc(F)c3)cs2)c1 (stereo not drawn)
CC(NC(=O)CCc1ccccc1)c1ccc2c(c1)OCO2 (stereo not drawn)
CC(CNC(=O)Cn1ccc(NC(=O)OCc2ccccc2)nc1=O)c1ccccc1 (stereo not drawn)
CCCCCCN1CCN(C2CN(Cc3ccc(F)cc3)S(=O)(=O)C2)CC1 (stereo not drawn)
O=C(c1cnccn1)N1CC[C@@H]2[C@@H](CO)Nc3ccc(-c4ccccc4F)cc3[C@@H]21
Nc1c(-c2ccccc2)nc2ncccn12
CCOc1ccc(/C=N/NC(=O)c2ccccc2O)cc1CN1CC2CC(C1)c1cccc(=O)n1C2 (stereo not drawn)
CCCc1cc(=O)oc2c(C)c(OCC(=O)N3C[C@H]4C[C@@H](C3)c3cccc(=O)n3C4)ccc12
COc1ccc(NS(=O)(=O)c2cccs2)cn1
COc1cccc(OC)c1Nc1nc(C)nc2c1nnn2Cc1ccccc1Cl
